BAZ2B inh: inhibitors of human BAZ2B bromodomain | Q9UIF8 | 4.4% of 360,000 active | AID 504333 | AlphaScreen BAZ2B-H3K14Ac peptide displacement | Potency, µM (highest dose often 114 µM), for the others: top-dose activity change, negative = inhibition, hits mostly inhibitors; also: potency is read from the fitted curve at half-maximal effect; % is scaled to controls: 0 for no effect and ±100 for the full control effect; nearly all actives have a fitted effect of over 60% in size
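AlphaScreen displacement of biotin-H3(5-23)K14Ac peptide (50 nM final) from BAZ2B (50 nM final) in PBS pH 7.4, 0.01% Tween-20; complex preformed 30 min RT, then compounds (top 110 uM) 30 min RT, beads 20 min dark.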
HP1b binding inh: inhibitors of HP1-beta chromodomain binding to methylated histone tails; P83916; AlphaScreen HP1-beta / biotin-H3K9me3 peptide binding; Potency, µM (highest dose often 114 µM), for inactives: at the top dose activity change, negative = inhibition, most hits filed as inhibitors; 0.56% of 390,000 active; also: potency is read from the fitted curve at half-maximal effect; nearly all actives have a fitted effect of over 70% in size
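AlphaScreen: HP1-beta (50 nM) preformed 30 min with biotin-H3(1-18)K9me3 peptide (50 nM) in PBS pH 7.4, 0.01% Tween-20. Compound added for 30 min at RT, then streptavidin donor/nickel chelate acceptor beads (10 ug/mL) for 30 min.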
G9a inh: G9a (human) methyltransferase inhibition; Q96KQ7; 8.8% of 350,000 active; AID 504332; Potency, µM (top dose mostly 102 µM), for the others: at the highest dose activity, negative = inhibition, usual class: inhibitors; G9a H3K9 monomethylation, AlphaScreen, 2 h; also: potency is read from the fitted curve at half-maximal effect; % is scaled to controls: 0 for no effect and ±100 for the full control effect; nearly all actives have a fitted effect of over 75% in size
Target sequence (Q96KQ7 913-1193 limits assumed): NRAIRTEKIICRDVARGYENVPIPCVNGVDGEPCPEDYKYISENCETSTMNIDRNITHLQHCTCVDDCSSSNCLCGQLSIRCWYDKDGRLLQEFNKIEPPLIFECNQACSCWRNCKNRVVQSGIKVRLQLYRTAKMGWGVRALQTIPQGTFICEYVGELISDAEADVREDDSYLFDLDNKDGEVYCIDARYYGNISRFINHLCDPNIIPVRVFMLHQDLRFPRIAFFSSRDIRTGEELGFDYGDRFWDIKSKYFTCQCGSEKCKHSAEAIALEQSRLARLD
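Chemiluminescent proximity detection of H3K9 monomethylation, read after 10 min bead incubation in the dark. Reaction: 20 nM G9a, 500 nM biotin-H3K9 peptide, 20 uM SAM cofactor, 2 h, room temperature, following 15 min enzyme-compound preincubation.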
GLS inhibitor: glutaminase GLS (human) inhibition; Potency, µM (top dose mostly 45.5 µM), for the others: top-dose activity change, negative = inhibition, hits mostly inhibitors; 0.21% of 410,000 active; AID 624170; GLS enzymatic activity, qHTS titration; O94925; also: potency is read from the fitted curve at half-maximal effect; % is scaled to controls: 0 for no effect and ±100 for the full control effect
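hKGA in 45 mM KH2PO4 (pH 8.2), 0.02% Tween-20 with compound, then 1mM L-Glutamine (stock as added) plus glutamate oxidase/HRP/Amplex red coupling mix. Fluorescence read initially and after 30 min at RT; signal change reflects glutamate formation.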
JMJD2A Tudor inh: inhibitors of human JMJD2A Tudor domain; O75164; 4.4% of 390,000 active; AlphaScreen JMJD2A-Tudor / H3K4me3 peptide binding; Potency, µM (highest dose often 114 µM), for inactives: top-dose activity change, negative = inhibition, actives largely listed as inhibitors; also: potency is read from the fitted curve at half-maximal effect; % is scaled to controls: 0 for no effect and ±100 for the full control effect; nearly all actives have a fitted effect of over 50% in size
JMJD2E inh-1: JMJD2E demethylase inhibition by 8HQ compounds; shares compounds with BAZ2B inh; JMJD2E demethylase, FDH-coupled NADH fluorescence; Potency, µM (highest dose often 57 µM), inactives show at the highest dose activity, negative = inhibition, most hits filed as inhibitors; 89% of 130 active; AID 493212
Target sequence (B2RXH2 1-337 limits assumed): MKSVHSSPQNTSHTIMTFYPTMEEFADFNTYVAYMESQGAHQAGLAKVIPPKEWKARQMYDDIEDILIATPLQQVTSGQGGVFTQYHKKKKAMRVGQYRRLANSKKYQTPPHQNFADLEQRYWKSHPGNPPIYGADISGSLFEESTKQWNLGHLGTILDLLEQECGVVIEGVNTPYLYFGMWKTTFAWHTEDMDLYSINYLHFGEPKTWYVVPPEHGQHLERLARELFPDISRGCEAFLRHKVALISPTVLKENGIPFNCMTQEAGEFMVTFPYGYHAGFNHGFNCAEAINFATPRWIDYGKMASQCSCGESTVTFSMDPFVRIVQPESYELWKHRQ
ME-1 prolif: reduces ME-1 leukemia cell proliferation | Potency, µM (top dose mostly 56.1 µM), for inactives: at the highest dose activity change, negative = inhibition, most hits filed as inhibitors | ME-1 cell proliferation, ATP luminescence, 48 h | 20% of 140 active | shares compounds with BAZ2B inh
JMJD2E inh-2: JMJD2E (human) demethylase inhibition, confirmation | Potency, µM (top dose mostly 56.8 µM), inactives show top-dose activity change, negative = inhibition, hits mostly inhibitors | shares compounds with JMJD2A Tudor inh | 93% of 140 active | Recombinant JMJD2E, FDH-coupled NADH fluorescence (FDH is formaldehyde dehydrogenase)
FDH inh: blocks Pseudomonas putida formaldehyde dehydrogenase, flagging JMJD2E artifacts | shares compounds with JMJD2A Tudor inh | AID 2680 | Potency, µM (highest dose often 56.7 µM), inactives show at the highest dose activity, negative = inhibition, actives largely listed as inhibitors | FDH enzyme assay, NADH fluorescence kinetic | 10% of 140 active
JMJD2E MALDI inh: human KDM4E demethylase inhibition | shares compounds with JMJD2A Tudor inh | recombinant JMJD2E demethylation, MALDI-TOF-MS | Potency, µM, usual class: inhibitors | 90% of 45 active;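 active = compounds whose IC50 for blocking JMJD2E demethylation is below 100 µM; inconclusive = dose dependent effect but IC50 above 100 µM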
* hit, by the source's call; ? = inconclusive; / = not tested or not shown; [ ] = another dose, or the depositor's remark. The list is not random: actives were taken first. Their share in the collection is about 10%. Unless noted, calls follow the shape of the dose curve; as a rule, active = well fitted curve in the direction sought with a large enough effect; inconclusive = small, poorly fitted or top-dose-only effect, or another doubt; inactive = no such curve, though single readings can be large; an effect the other way counts as inactive or inconclusive.

SMILES | BAZ2B inh | HP1b binding inh | G9a inh | GLS inhibitor | JMJD2A Tudor inh | ME-1 prolif | others
Nc1nonc1-n1nnc(C(=O)N/N=C/c2c(Cl)cccc2Cl)c1CN1CCOCC1 | 5% | 20% | -9% | -4% | -2% | /
CO/N=C1\CN(c2nc3c(cc2F)c(=O)c(C(=O)O)cn3C2CC2)CC1CN (stereo not given) | / | / | -7%[2.33 µM] | -6% | / | ?
CCc1nnc(NC(=O)C2CCCN2S(=O)(=O)c2ccc(C)cc2)s1 (stereo not given) | 4% | 46% | -39% | -13% | -5% | /
N#C/C(=C/c1ccc(-c2ccccc2[N+](=O)[O-])o1)C(N)=O | -17% | 24% | -39% | 12% | -9% | /
CC(=O)Nc1ccc(NC(=O)CSc2ncnc3sc(C)c(C)c23)cc1 | -11% | 2% | 10% | -5% | -6% | /
COc1cccc2c1C(=O)c1c(O)c3c(c(O)c1C2=O)C[C@@](O)(C(C)=O)C[C@@H]3O[C@H]1C[C@H](N)[C@H](O)[C@H](C)O1 | 35µM* | -16% | 35µM* | 0% | ? | 0.25µM*
Oc1cc(NCc2ccc(F)cc2)cc2cccnc12 | ? | 40% | 0%[12.7 µM] | 6% | -28% | / | JMJD2E inh-1=36µM*;JMJD2E inh-2=?;FDH inh=-36%;JMJD2E MALDI inh=75*
COC(=O)CSC1=C(C#N)C(c2ccc(C)o2)CC(=O)N1 (stereo not given) | -23% | 23% | 18%[12.7 µM] | 18% | -11% | /
COc1ccc(NC(=O)/C=C\C(=O)N(c2ccc(C(C)C)cc2)C(C(=O)NCc2ccco2)c2ccc(C)cc2)cc1 (stereo not given) | -17% | 44% | ? | -5% | -32% | /
COCc1cc(O)c(O)c(O)c1-c1c(COC)cc(O)c(O)c1O | / | / | 1µM* | / | / | -27%
N#CC1=C(N)SC(N)=C(C#N)C1Cc1ccccc1 | -5% | 14% | ? | 15% | ? | /
O=C(/C=C/c1ccc(OCc2cccc(Cl)c2)cc1)N1CCOCC1 | -26% | 37% | 4% | -2% | -18% | /
CC(C)(c1cc(Br)c(O)c(Br)c1)c1cc(Br)c(O)c(Br)c1 | 56µM* | 0% | 6%[0.501 µM] | 34% | 89µM* | 4%
O=c1cc2c(=O)oc3cc(O)c(O)oc3c2c(O)c1O | 1.8µM* | 1.6µM* | / | ? | 1.4µM* | -15%
O=C1C2C3C=CC(C4CC34)C2C(=O)N1/N=C/c1ccc(-c2ccc([N+](=O)[O-])cc2)o1 (stereo not given) | -12% | 27% | 4%[59 µM] | -3% | -1% | /
O=C(O[C@@H]1OC2COC(=O)c3cc(O)c(O)c(O)c3-c3c(cc(O)c(O)c3O)C(=O)O[C@@H]([C@H]1O)[C@@H]2O)c1cc(O)c(O)c(O)c1 | 0.79µM* | -74% | 1.6µM* | 28% | / | ?
O=C(NC(=S)NNC(=O)c1ccccc1O)c1ccco1 | ? | 1% | ? | 60% | 35µM* | ?
COc1cccc2c1NC(C(=O)O)C1CC=CC21 (stereo not given) | 3.5µM* | 20µM* | 2.5µM* | 2.8µM* | 8.9µM* | ?
COc1ccc(Oc2nc(-c3ccccn3)ncc2OC)cc1 | 28µM* | 32% | ? | 5% | 89µM* | ?
CCN(CC(=O)Nc1ccc(OC)cc1)C(=O)c1cc(-c2cccs2)nn1-c1ccccc1 | -31% | 16% | ? | 0% | -14% | /
Oc1cc(NCc2ccc(Cl)cc2)cc2cccnc12 | -2% | 57% | -5%[12.7 µM] | 2% | -10% | / | JMJD2E inh-1=15%;JMJD2E inh-2=20%;FDH inh=-18%;JMJD2E MALDI inh=?
CC(=O)Nc1ccc(/C=C/c2nc3ccccc3[nH]c2=O)cc1 | 1% | 28% | ? | 0% | -6% | /
Brc1ccc(Cn2c(-c3ccc(Br)o3)nc3ccccc32)o1 | 13µM* | -8% | 40µM* | -2% | -21% | ?
Cc1cc(=O)cc2oc3cc(N)c(-c4c(C)cc(O)cc4O)c(C)c3nc1-2 | / | / | / | / | / | -13%
Cc1cccc(NC(=S)N(CCN(C)C)C(C)c2ccccn2)c1 (stereo not given) | 56µM* | 25% | 22%[12.7 µM] | 27% | -10% | -8%[25.6 µM]
SMILES | BAZ2B inh | HP1b binding inh | G9a inh | GLS inhibitor | JMJD2A Tudor inh | ME-1 prolif | others
COc1cccc(Cn2c(SCC(=O)N3CCN(c4ccc(F)cc4)CC3)nc3ccccc32)c1 | -2% | 4% | 3%[59 µM] | 0% | -10% | /
O=C(CN1C(=O)C(c2ccc(F)cc2)=NC12CCCCCC2)Nc1ccccc1Cl | 46% | 95% | 47%[59 µM] | -5% | 10% | /
CCOC(=O)/C(C#N)=C/c1ccc(OC(=O)c2ccccn2)cc1 | 4.5µM* | 17% | 4.5µM* | 16% | 0.79µM* | -8%[25.6 µM]
O=CN/N=C/c1c(O)ccc2ccccc12 | -1% | 54% | 19%[59 µM] | 19% | -6% | /
CN(C)c1nc(-c2ccccn2)nnc1-c1ccccc1 | 0.79µM* | 48% | 24% | 9% | 4µM* | 16µM*
Cn1c(=O)c2c(ncn2CCO)n(C)c1=O | -16% | 34% | -8%[59 µM] | 0% | -6% | /
COc1cc(O)c2c(c1)oc(=O)c1c3cc(O)c(O)cc3oc21 | / | / | / | / | / | 32µM*
OC[C@H]1O[C@@H](c2nc(-c3ccc(CN4CCOCC4)cc3)no2)[C@H](O)[C@@H](O)[C@H]1O | / | / | / | -8% | / | /
CN(C)CCCNc1cc(O)c2ncccc2c1 | 8.9µM* | -1% | ? | 13% | 35µM* | / | JMJD2E inh-1=28µM*;JMJD2E inh-2=28µM*;FDH inh=-18%;JMJD2E MALDI inh=?
NC(=O)Nc1ccc(C(=O)OCC(=O)Nc2ccc(Cl)cn2)cc1 | 0% | 21% | / | 1% | -7% | /
C=C1c2cccc(O)c2C(O)=C2C(=O)[C@@]3(O)C(O)=C(C(N)=O)C(=O)[C@@H](N(C)C)[C@@H]3[C@@H](O)[C@H]12 | / | / | 4µM* | ? | / | -3%
Cc1nnc(NC(=O)c2oc3ccccc3c2C)s1 | -4% | 28% | -22% | 15% | -7% | /
COc1ccc(S(=O)(=O)N2CCOCC2)cc1N=Nc1sc(N)nc1-c1ccccc1 | ? | ? | 14µM* | 9% | -27% | -3%[25.6 µM]
CCc1cccc(NC(=O)CCCCCC2NC(=O)NC2C)c1 (stereo not given) | 0.79µM* | 0.79µM* | 1.3µM* | 0% | 0.32µM* | -16%
